Results published in the OligoGym collection.

The sequences below were run against PSKH2 (assay: pooled miR-30 sensor sort-seq; sequence = guide strand). Details: shRNA.
Also: reference of the scale not given here.

Sequence	sensor-assay potency score (higher = more potent)
TAGAAGACTGTGCAGATCCAGG	-0.858
TTGACCTTCGTGCTTGGCCCAA	-1.26
AAATTTTCGACTCTTCACCTGG	0.215
TTTTCGACTCTTCACCTGGATG	-1.22
TTGCCTTTCAGAATCTTCCTGT	0.856
TTTGTCTATAAAGTCCTTCGCC	-0.325
TTTGTGAGAATAATGTGACTTA	0.516
TTACCATGTAAACTTGATCCTC	-0.301
TACCATGTAAACTTGATCCTCA	0.763
TAGTTTGTCTATAAAGTCCTTC	-0.109

What follows are sequences tested against PSMB6 in the same assay as above. Details: shRNA.

Sequence	sensor-assay potency score (higher = more potent)
TTGTCAGTCACTCGATTGGCGA	-1.6
TCGTGAATAGGTGTCAGCTTGT	-0.101
TTGTTCTGGAGTCCGCCCCCAG	-1.38
TAGCCATAGATGTAGGAGCTCC	-0.837
TAGGTAGCATCAACATAGCCAT	-0.545
TATCGGTAACACATCTCCTTAA	-0.95
TTGCAGACACTCTTCCTTGGTC	-0.171
TTAAATTTTGCATCAGTACAGG	-0.777
TTCAATGCTGTGGAAACCGAGC	-0.63
TCAGCTTGTCAGTCACTCGATT	-0.432
GTATCGGTAACACATCTCCTTA	-1.65
AATGCTGTGGAAACCGAGCTGG	-0.331

The sequences below were run against PSMC1 in the same assay as above. Details: shRNA.

Sequence	sensor-assay potency score (higher = more potent)
AACTTCAGTAATTTTAACCGGC	0.102
TTTAATTCTCTCTAACTTCAGT	-0.456
TTGAGCAGGACCGAGCAGCCAG	-1.07
TAATTCTCTCTAACTTCAGTAA	-0.505
TTGTGGTTGAGCAGGACCGAGC	-1.36
TAATGGTTTCATTTGTTCCTGA	-0.172
TTTCTTGTCCTTGTCATCCTTC	0.111
AATATCTGCATAGGTCTCCTGG	-0.497
TTGTCCTTGTCATCCTTCTTGC	-0.829
TTCAGCAGTTCCAACATTGTTC	-0.616
TTGCCTTGATGTCAGCACCAGA	-0.927

Each sequence was assayed against PSMD14 in the same assay as above. Details: shRNA.

Sequence	sensor-assay potency score (higher = more potent)
TACATCCACATGTTCCTCCAAA	-0.84
TATCTTCTTCTTCTACAGCCTT	-0.722
ATCTTCTTCTTCTACAGCCTTA	-0.913
TAGCTTGGAACACTGGATCAAC	-0.999
TAGCAACATCTTCTGTTCCAGT	-0.472
TTAGCAACATCTTCTGTTCCAG	0.0236
TAACATTTTTAACAGTGCCAGG	-1.43
